Data taken from PubChem BioAssay AID1159580 (chemical genetic matrix, 2015).
Among all 5,500 compounds or so, about 2,000 (36%) were called active. Roughly 18% stayed inconclusive and do not appear here. Some of the results follow. A number with no mark means an inactive call. No stated cut-off is given here; in the data, active means normalized growth mostly below about 0.91 (no sharp cut-off); inconclusive means no clear call, values can overlap the other calls; inactive means mostly above about 0.92.

Assay: chemical genetic growth profiling, strain panel (AID 1159580);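 further: tested at 20 µM; growth read once vehicle control cultures reached saturation at 30 °C; 1 = growth at the plate median or of vehicle wells; lower values mean less growth of the strain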
Settings: growth OD
[1] = S. cerevisiae deletion strains, locus YAL013W, strain DEP1, hits give low values
[2] = S. cerevisiae deletion strains, locus YBR229C, strain ROT2, hits give low values
[3] = S. cerevisiae deletion strains, locus YDL101C, strain DUN1, hits give low values
[4] = S. cerevisiae deletion strains, locus YDL134C, strain PPH21, hits give low values
[5] = S. cerevisiae deletion strains, locus YDR150W, strain NUM1, hits give low values
[6] = S. cerevisiae deletion strains, locus YEL061C, strain CIN8, hits give low values
[7] = S. cerevisiae deletion strains, locus YGR078C, strain PAC10, hits give low values
[8] = S. cerevisiae deletion strains, locus YHR030C, strain SLT2, hits give low values
[9] = S. cerevisiae deletion strains, locus YHR087W, strain rtc3, hits give low values
[10] = S. cerevisiae deletion strains, locus YJR043C, strain POL32, hits give low values
[11] = S. cerevisiae deletion strains, locus YJR075W, strain HOC1, hits give low values
[12] = S. cerevisiae deletion strains, locus YLR039C, strain RIC1, hits give low values
[13] = S. cerevisiae deletion strains, locus YLR058C, strain SHM2 (second series), hits give low values
[14] = S. cerevisiae deletion strains, locus YLR085C, strain ARP6, hits give low values
[15] = S. cerevisiae deletion strains, locus YLR262C, strain YPT6, hits give low values
[16] = S. cerevisiae deletion strains, locus YML094W, strain GIM5, hits give low values
[17] = S. cerevisiae deletion strains, locus YMR219W, strain ESC1, hits give low values
[18] = S. cerevisiae deletion strains, locus YMR263W, strain SAP30, hits give low values
[19] = S. cerevisiae deletion strains, locus YNL153C, strain GIM3, hits give low values
[20] = S. cerevisiae deletion strains, locus YNL298W, strain CLA4 (second series), hits give low values
[21] = S. cerevisiae deletion strains, locus YNL322C, strain KRE1, hits give low values
[22] = S. cerevisiae deletion strains, locus YNR030W, strain Alg12, hits give low values
[23] = S. cerevisiae deletion strains, locus YOL006C, strain TOP1, hits give low values
[24] = S. cerevisiae deletion strains, locus YPL055C, strain LGE1, hits give low values
[25] = S. cerevisiae deletion strains, locus YPL241C, strain CIN2, hits give low values
[26] = S. cerevisiae deletion strains, locus YPR135W, strain CTF4, hits give low values
[27] = S. cerevisiae deletion strains, locus YAL040C, strain CLN3, hits give low values
[28] = S. cerevisiae deletion strains, locus YCL061C, strain MRC1 (second series), hits give low values
[29] = S. cerevisiae deletion strains, locus YDR363W, strain ESC2, hits give low values
[30] = S. cerevisiae deletion strains, locus YER002W, strain NOP16, hits give low values
[31] = S. cerevisiae deletion strains, locus YNL175C, strain NOP13, hits give low values
[32] = S. cerevisiae deletion strains, locus YNL197C, strain WHI3, hits give low values
[33] = S. cerevisiae deletion strains, locus YNL224C, strain SQS1, hits give low values
[34] = S. cerevisiae deletion strains, locus YOR083W, strain WHI5 (second series), hits give low values
[35] = S. cerevisiae deletion strains, locus YGR229C, strain SMI1, hits give low values
[36] = S. cerevisiae deletion strains, locus YMR307W, strain GAS1, hits give low values

Q: What does the source list for `O=C(CCN1CCOCC1)c1ccc2c(c1)OCCO2`?
A: normalized growth [1]: 0.979; normalized growth [2]: 0.982; normalized growth (S. cerevisiae deletion strains, locus YCL061C, strain MRC1, hits give low values): 1.01; normalized growth [3]: 1.01; normalized growth [4]: 0.836 (active); normalized growth [5]: 1.01; normalized growth [6]: 0.694 (active); normalized growth [7]: 0.987; normalized growth [8]: 0.51 (active); normalized growth [9]: 0.988; normalized growth [10]: 0.996; normalized growth [11]: 1.01; normalized growth [12]: 0.637 (active); normalized growth [13]: 0.989; normalized growth [14]: 0.259 (active); normalized growth [15]: 0.703 (active); normalized growth [16]: 0.802 (active); normalized growth [17]: 0.99; normalized growth [18]: 1; normalized growth [19]: 1.03; normalized growth [20]: 0.852; normalized growth [21]: 0.968; normalized growth [22]: 0.787 (active); normalized growth [23]: 0.708 (active); normalized growth [24]: 0.982; normalized growth [25]: 0.769 (active); normalized growth [26]: 0.737

Q: Which normalized growth [1] does the source give for `O=C(OCCN1CCOCC1)C1(c2ccccc2)CCCCC1` here?
A: 1.07

Q: What about the normalized growth [27] of the same compound?
A: 1.01

Q: What about the normalized growth [28] of the same compound?
A: 1

Q: And the normalized growth [5]?
A: 1.01

Q: And the normalized growth [29]?
A: 1

Q: And the normalized growth [30]?
A: 1.01

Q: What about the normalized growth [31] of the same compound?
A: 1.01

Q: What about the normalized growth [32] of the same compound?
A: 0.999

Q: What about the normalized growth [33] of the same compound?
A: 0.996

Q: What about the normalized growth [21] of the same compound?
A: 1.01

Q: And the normalized growth [34]?
A: 1

Q: And the normalized growth [24]?
A: 1.02

Q: And the normalized growth [25]?
A: 0.999

Q: Which normalized growth [27] does the source give for `O=C(c1ccc2c(c1)OCCO2)N1CCCCC1` here?
A: 0.989

Q: And the normalized growth [28]?
A: 0.991

Q: And the normalized growth [5]?
A: 1.01

Q: And the normalized growth [29]?
A: 1.06

Q: What about the normalized growth [30] of the same compound?
A: 0.986

Q: What about the normalized growth [35] of the same compound?
A: 1.01

Q: What about the normalized growth [11] of the same compound?
A: 1.03

Q: What about the normalized growth [18] of the same compound?
A: 1

Q: And the normalized growth [36]?
A: 1.01

Q: What about the normalized growth [19] of the same compound?
A: 0.98

Q: What about the normalized growth [31] of the same compound?
A: 0.992

Q: What about the normalized growth [32] of the same compound?
A: 0.976

Q: What about the normalized growth [33] of the same compound?
A: 1

Q: What about the normalized growth [21] of the same compound?
A: 1.02

Q: What about the normalized growth [34] of the same compound?
A: 0.993

Q: Which normalized growth [1] does the source give for `CCNS(=O)(=O)c1cc(Cl)sc1Cl` here?
A: 0.992

Q: What about the normalized growth [2] of the same compound?
A: 1.02

Q: And the normalized growth [3]?
A: 0.99

Q: What about the normalized growth [4] of the same compound?
A: 1.01

Q: What about the normalized growth [5] of the same compound?
A: 0.947

Q: What about the normalized growth [6] of the same compound?
A: 0.995

Q: What about the normalized growth [7] of the same compound?
A: 1

Q: What about the normalized growth [35] of the same compound?
A: 0.994

Q: And the normalized growth [8]?
A: 1.05

Q: What about the normalized growth [9] of the same compound?
A: 1

Q: And the normalized growth [10]?
A: 1.01

Q: And the normalized growth [11]?
A: 1.01

Q: And the normalized growth (S. cerevisiae deletion strains, locus YKL190W, strain CNB1, hits give low values)?
A: 1

Q: And the normalized growth [12]?
A: 0.989

Q: And the normalized growth [13]?
A: 1.04

Q: And the normalized growth [14]?
A: 0.983

Q: What about the normalized growth [15] of the same compound?
A: 0.985

Q: What about the normalized growth [16] of the same compound?
A: 1.01

Q: And the normalized growth [17]?
A: 0.994

Q: What about the normalized growth [18] of the same compound?
A: 1.01

Q: And the normalized growth [36]?
A: 0.976

Q: And the normalized growth [19]?
A: 1.01

Q: What about the normalized growth [20] of the same compound?
A: 1.05

Q: What about the normalized growth [21] of the same compound?
A: 0.992

Q: And the normalized growth [22]?
A: 1.01

Q: And the normalized growth [23]?
A: 1.02

Q: And the normalized growth [24]?
A: 1.12

Q: What about the normalized growth [25] of the same compound?
A: 1.01

Q: And the normalized growth [26]?
A: 1.13

Q: What about the normalized growth (S. cerevisiae strains, strain wild type, hits give low values) of the same compound?
A: 0.998
